Test results from the supplement of paper PMC11732987, “Enantioselective OTUD7B fragment discovery through chemoproteomics screening and high-throughput optimisation” (Communications Chemistry, 2025).

Key:
Test in all cases: log2 ratio of Biotin-Ahx-Ub-VS probe labelling (fragment/DMSO); higher = less target engagement (more negative = stronger competition), active = hit call of the paper (q ≤ 0.05, log2 ratio ≤ -1)
Conditions in all cases: compound concentration: 200 uM; treatment time: 3 h
USP42 = target: T1, USP42 (UniProt Q9H9J4)
T1 sequence (whole entry): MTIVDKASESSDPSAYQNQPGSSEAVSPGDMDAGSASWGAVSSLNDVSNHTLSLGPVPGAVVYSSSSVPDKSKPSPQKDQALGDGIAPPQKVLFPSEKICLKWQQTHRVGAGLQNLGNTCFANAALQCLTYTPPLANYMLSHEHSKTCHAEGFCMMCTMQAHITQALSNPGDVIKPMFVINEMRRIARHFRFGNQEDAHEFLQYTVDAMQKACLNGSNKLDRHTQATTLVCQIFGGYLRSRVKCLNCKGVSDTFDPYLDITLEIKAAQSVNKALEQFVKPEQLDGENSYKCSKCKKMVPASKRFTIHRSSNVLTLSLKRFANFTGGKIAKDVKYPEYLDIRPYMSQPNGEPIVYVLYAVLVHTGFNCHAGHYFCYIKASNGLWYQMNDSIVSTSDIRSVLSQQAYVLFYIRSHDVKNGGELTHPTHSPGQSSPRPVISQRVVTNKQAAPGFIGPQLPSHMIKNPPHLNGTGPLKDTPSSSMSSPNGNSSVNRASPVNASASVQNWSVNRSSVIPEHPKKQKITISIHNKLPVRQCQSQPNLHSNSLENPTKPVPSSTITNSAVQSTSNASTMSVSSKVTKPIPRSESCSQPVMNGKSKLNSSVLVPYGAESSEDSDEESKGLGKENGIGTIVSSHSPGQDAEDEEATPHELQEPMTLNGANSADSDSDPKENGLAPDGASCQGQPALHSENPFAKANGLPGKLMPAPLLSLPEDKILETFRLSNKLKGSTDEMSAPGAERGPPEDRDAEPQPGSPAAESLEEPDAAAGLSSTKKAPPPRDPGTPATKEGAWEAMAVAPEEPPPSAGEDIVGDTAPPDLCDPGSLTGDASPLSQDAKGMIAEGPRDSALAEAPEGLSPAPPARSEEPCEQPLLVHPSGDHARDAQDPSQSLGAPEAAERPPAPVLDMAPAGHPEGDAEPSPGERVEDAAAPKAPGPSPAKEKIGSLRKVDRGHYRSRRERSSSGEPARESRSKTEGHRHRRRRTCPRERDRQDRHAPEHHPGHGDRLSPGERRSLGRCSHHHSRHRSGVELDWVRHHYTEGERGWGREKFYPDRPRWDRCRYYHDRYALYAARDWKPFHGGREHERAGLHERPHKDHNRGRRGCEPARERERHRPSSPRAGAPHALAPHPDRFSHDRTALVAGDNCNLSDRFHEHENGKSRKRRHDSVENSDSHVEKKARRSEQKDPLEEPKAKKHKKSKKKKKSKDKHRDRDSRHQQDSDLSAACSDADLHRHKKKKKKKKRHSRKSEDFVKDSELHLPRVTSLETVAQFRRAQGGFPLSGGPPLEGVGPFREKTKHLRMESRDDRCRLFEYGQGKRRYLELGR
Procedure, shortened: (§1)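 Triplicate samples of HEK293T lysate, 495 µg each, received fragment at 200 µM or vehicle for 3 h, followed by Biotin-Ahx-Ub-VS (0.5 µM final) for 1 h. After NeutrAvidin enrichment of labelled DUBs and LysC/trypsin digestion, peptides were run by diaPASEF LC-MS/MS. The values are average log2 fragment/vehicle ratios from global-median-normalised Spectronaut label-free quantities, tested by unpaired t-test on proteins having ≥2 unique peptides.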

USP46 = USP46 (UniProt P62068)
Procedure, shortened: as §1

USP47 = target: T2, USP47 (UniProt Q96K76)
T2 sequence (whole entry): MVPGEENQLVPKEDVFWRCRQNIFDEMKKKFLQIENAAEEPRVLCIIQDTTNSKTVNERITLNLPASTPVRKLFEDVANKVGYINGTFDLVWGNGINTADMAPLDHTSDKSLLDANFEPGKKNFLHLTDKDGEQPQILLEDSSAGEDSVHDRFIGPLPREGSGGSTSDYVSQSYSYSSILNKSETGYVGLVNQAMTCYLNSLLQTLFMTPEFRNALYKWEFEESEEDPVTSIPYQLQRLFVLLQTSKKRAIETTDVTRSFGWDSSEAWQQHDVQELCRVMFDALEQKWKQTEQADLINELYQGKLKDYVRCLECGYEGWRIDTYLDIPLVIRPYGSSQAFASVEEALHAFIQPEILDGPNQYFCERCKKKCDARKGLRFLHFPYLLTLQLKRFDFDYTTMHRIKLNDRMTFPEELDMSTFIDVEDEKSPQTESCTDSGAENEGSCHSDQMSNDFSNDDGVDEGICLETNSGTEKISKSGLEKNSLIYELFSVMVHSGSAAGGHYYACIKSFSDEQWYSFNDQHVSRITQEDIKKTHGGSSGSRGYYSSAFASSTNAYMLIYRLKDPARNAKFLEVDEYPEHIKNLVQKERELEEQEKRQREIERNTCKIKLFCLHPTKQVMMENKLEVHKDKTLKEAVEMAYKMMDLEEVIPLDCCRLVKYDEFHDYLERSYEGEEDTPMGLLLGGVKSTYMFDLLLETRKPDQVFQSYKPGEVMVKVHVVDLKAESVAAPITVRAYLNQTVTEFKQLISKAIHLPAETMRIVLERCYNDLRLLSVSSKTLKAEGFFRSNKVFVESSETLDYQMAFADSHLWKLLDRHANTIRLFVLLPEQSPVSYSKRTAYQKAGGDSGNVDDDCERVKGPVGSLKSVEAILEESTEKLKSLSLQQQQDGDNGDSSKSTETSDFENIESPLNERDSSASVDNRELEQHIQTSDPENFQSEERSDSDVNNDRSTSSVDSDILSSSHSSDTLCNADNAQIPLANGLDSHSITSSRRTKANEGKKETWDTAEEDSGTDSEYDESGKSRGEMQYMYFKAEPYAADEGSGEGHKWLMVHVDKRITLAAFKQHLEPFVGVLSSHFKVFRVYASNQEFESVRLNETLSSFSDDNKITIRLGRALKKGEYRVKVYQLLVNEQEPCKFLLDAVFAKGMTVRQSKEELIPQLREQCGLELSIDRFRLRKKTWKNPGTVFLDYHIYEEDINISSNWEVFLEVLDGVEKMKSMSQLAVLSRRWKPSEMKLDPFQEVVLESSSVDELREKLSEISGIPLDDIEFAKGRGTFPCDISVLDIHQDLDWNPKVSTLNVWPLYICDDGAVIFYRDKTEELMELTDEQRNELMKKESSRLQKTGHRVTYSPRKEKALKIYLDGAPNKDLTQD
Procedure, shortened: as §1

USP48 = target: T3, USP48 (UniProt Q86UV5)
T3 sequence (whole entry): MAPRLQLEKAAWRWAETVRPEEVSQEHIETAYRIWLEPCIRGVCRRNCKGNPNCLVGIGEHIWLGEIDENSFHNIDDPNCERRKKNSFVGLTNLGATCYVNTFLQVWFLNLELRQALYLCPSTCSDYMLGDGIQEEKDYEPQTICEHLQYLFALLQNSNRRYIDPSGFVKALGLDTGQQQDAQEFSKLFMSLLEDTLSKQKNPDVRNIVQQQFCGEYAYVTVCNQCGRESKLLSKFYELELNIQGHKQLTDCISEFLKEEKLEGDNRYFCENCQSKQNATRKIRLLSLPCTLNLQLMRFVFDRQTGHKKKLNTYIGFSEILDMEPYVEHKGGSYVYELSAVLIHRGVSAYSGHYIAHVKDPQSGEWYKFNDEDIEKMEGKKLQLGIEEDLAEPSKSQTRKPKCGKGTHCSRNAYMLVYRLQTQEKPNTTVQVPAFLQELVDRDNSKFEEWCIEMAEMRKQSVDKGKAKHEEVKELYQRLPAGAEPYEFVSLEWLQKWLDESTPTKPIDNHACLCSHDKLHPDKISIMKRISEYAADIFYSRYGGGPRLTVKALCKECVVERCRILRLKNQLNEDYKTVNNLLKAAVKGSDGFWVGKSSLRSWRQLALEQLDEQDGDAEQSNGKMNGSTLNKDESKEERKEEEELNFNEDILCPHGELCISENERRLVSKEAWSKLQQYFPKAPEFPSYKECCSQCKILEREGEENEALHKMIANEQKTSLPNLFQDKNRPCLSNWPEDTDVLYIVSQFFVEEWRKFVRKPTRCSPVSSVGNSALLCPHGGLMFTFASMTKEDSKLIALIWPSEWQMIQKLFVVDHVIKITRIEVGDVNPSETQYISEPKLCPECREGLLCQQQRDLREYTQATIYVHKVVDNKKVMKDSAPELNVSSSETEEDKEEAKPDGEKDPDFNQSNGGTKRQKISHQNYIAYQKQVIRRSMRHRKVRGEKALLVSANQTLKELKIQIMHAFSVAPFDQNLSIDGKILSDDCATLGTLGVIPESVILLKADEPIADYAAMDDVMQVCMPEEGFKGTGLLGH
Procedure, shortened: as §1

USP5 = target: T4, USP5 (UniProt P45974)
T4 sequence (whole entry): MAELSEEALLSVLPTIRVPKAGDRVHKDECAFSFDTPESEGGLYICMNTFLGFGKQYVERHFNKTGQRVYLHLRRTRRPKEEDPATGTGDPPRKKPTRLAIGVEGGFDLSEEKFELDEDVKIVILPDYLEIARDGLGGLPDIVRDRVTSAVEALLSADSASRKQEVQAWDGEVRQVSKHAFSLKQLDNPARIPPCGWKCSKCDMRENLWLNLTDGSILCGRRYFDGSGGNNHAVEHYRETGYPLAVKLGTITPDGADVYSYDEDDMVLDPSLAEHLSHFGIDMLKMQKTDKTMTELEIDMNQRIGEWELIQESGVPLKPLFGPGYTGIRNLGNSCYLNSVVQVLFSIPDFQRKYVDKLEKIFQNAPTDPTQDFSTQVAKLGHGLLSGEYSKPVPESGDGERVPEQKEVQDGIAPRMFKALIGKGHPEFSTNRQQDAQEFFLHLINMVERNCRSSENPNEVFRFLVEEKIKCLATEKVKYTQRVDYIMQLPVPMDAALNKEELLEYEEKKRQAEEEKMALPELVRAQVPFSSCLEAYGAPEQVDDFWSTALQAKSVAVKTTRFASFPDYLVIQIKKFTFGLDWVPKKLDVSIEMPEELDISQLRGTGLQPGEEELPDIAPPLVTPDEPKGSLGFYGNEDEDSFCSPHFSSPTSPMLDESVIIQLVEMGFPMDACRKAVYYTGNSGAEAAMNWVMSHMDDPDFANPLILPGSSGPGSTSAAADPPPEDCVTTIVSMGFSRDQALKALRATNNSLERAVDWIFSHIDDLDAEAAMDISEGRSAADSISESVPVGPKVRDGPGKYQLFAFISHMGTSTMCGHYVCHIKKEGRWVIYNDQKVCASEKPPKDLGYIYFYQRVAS
Procedure, shortened: as §1

USP54 = USP54 (UniProt Q70EL1)
Procedure, shortened: as §1

USP7 = USP7 (UniProt Q93009)
Procedure, shortened: as §1

USP8 = target: T5, USP8 (UniProt P40818)
T5 sequence (whole entry): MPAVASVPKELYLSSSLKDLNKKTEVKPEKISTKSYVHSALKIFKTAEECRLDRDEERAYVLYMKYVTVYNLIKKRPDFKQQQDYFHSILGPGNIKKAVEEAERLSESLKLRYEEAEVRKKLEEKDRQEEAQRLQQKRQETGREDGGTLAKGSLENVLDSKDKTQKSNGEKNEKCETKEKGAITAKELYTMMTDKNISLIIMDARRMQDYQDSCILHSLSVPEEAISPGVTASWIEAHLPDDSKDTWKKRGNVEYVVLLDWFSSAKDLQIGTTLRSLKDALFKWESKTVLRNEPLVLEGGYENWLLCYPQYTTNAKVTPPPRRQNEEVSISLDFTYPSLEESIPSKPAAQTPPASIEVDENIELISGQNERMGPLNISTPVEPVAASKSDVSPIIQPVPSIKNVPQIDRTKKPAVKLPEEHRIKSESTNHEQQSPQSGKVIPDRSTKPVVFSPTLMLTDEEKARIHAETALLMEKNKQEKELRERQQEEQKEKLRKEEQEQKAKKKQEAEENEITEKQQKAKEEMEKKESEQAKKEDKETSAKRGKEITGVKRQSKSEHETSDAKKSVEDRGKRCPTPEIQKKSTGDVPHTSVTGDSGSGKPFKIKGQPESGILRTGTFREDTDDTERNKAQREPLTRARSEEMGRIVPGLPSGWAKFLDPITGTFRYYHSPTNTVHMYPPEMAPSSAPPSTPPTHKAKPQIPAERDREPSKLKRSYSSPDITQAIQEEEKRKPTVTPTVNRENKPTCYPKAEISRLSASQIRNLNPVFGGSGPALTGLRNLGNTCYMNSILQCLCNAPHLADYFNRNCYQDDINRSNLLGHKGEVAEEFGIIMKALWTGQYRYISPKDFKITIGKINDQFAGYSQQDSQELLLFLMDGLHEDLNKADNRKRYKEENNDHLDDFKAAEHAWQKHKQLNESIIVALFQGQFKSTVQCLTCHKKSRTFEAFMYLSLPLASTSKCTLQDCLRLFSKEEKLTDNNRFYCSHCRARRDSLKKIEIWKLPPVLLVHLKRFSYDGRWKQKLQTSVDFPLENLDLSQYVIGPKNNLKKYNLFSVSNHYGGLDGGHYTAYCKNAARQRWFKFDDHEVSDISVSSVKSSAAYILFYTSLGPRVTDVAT
Procedure, shortened: as §1

USP9X = USP9X (UniProt Q93008)
Procedure, shortened: as §1

UniProt O00487 = target: UniProt O00487
Procedure, shortened: as §1

Measured: log2 ratio of Biotin-Ahx-Ub-VS probe labelling

UniProt O00487, sequence (O00487 whole entry): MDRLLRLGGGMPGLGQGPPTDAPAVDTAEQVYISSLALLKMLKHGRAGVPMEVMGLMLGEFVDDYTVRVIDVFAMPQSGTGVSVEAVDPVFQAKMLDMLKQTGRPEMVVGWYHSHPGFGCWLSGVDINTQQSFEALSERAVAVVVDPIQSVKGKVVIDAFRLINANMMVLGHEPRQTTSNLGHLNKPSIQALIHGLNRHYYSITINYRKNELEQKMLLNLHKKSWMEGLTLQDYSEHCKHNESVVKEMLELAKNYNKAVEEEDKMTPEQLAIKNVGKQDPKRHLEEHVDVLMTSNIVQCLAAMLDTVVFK
USP46, sequence (P62068 whole entry): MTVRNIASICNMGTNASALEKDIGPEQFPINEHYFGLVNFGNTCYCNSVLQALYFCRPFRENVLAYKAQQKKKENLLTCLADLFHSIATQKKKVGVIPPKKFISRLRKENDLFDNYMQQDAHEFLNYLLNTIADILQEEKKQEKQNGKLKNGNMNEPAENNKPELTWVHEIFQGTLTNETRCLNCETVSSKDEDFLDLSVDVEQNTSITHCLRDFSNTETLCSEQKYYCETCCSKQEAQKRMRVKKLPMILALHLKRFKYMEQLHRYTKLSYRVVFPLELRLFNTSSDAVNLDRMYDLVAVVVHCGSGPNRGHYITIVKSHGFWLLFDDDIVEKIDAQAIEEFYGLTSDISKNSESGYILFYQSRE
USP7, sequence (Q93009 whole entry, looked up): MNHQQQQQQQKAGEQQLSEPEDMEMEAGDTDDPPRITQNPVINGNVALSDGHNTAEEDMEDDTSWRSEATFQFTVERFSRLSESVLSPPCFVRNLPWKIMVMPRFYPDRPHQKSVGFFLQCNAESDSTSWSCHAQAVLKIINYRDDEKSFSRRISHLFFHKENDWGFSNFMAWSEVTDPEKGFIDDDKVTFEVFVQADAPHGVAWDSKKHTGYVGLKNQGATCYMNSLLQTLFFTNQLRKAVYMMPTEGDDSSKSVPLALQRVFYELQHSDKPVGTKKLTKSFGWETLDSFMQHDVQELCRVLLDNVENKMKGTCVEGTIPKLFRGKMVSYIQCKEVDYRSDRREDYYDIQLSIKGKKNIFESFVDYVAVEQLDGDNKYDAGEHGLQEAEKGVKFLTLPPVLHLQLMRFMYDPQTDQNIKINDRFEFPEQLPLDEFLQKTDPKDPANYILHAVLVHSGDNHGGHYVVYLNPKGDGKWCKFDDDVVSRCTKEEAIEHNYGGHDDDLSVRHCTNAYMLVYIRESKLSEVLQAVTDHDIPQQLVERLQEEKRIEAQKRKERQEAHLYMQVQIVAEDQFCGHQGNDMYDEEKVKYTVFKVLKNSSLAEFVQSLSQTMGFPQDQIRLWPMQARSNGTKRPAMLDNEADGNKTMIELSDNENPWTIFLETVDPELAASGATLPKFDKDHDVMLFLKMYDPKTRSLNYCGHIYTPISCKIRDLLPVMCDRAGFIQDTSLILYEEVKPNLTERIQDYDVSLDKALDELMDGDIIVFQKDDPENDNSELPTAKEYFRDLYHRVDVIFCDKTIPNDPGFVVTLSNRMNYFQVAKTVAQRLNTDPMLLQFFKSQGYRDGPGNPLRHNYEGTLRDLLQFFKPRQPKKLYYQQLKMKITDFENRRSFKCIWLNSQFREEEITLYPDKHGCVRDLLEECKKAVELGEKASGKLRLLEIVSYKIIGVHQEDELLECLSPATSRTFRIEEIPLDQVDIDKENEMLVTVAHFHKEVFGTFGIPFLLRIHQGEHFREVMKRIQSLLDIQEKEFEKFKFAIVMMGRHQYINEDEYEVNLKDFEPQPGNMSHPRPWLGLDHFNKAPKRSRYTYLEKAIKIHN
USP9X, sequence (Q93008 whole entry): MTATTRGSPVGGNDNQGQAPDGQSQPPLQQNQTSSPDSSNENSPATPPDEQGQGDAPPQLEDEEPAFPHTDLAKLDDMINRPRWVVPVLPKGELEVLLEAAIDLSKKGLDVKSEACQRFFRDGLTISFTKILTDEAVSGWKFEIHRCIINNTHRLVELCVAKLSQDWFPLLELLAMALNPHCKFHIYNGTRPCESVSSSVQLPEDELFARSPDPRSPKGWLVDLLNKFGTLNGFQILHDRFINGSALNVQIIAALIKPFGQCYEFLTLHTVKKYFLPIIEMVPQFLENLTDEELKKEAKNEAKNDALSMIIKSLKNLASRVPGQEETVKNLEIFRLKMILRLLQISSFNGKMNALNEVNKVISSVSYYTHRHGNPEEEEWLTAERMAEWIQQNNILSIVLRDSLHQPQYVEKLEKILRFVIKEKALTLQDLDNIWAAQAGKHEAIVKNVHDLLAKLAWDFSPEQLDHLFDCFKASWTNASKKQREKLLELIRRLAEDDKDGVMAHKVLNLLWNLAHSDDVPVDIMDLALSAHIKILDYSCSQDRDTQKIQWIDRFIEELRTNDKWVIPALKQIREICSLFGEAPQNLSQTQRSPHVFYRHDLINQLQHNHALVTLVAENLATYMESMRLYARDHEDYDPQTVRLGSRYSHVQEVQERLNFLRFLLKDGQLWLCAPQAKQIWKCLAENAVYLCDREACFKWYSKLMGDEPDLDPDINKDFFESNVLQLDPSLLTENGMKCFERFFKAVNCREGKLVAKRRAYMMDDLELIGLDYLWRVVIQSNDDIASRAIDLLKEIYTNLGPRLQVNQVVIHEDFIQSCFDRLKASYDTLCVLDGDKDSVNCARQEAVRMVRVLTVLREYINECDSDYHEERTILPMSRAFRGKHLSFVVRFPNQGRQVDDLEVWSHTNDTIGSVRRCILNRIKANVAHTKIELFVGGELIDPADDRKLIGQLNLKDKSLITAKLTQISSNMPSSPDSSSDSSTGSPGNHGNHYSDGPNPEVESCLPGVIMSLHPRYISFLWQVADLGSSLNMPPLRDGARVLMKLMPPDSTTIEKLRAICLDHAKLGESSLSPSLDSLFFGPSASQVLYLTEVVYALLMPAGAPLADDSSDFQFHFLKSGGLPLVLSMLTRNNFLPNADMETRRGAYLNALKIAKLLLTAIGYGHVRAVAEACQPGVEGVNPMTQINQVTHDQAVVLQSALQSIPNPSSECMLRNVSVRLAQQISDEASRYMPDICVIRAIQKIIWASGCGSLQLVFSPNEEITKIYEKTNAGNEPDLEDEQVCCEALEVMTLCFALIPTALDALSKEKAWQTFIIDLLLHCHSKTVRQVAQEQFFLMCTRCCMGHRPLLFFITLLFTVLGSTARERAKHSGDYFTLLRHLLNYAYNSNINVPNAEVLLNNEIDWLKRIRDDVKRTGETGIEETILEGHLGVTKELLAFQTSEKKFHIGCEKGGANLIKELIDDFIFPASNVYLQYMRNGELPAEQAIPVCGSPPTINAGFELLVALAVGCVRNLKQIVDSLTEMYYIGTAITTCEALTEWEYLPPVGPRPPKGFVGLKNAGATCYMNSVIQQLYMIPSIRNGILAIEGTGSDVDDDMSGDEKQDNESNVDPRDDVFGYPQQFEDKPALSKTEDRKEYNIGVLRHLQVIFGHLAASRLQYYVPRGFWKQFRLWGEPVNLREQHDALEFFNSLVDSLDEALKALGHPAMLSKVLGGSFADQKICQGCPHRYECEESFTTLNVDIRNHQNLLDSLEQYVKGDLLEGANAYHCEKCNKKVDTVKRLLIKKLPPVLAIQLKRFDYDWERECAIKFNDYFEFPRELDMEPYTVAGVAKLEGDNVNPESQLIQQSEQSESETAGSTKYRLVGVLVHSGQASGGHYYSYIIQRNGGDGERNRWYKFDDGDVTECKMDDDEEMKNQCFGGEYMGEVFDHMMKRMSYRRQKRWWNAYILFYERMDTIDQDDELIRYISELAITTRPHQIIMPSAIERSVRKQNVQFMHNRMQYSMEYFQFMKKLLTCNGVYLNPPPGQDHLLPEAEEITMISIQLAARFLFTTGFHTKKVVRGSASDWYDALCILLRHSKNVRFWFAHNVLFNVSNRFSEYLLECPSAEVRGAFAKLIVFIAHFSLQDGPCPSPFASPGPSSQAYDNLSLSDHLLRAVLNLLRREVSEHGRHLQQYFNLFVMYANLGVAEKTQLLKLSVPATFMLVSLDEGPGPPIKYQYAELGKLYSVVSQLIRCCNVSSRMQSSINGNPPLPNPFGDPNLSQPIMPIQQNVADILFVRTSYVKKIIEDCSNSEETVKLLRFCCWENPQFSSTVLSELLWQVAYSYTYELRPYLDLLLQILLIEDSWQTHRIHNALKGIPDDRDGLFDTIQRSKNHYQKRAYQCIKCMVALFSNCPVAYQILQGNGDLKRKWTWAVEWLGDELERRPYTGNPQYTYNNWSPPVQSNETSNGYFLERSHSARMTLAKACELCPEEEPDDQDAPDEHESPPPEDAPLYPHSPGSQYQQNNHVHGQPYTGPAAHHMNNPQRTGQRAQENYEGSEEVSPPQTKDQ

Cl.O=C(CCl)N1CCCC(c2ncc[nH]2)C1 (stereo not given)
inactive: USP42 -0.153 | USP46 0.183 | USP47 -0.357 | USP48 -0.331 | USP5 0.191 | USP54 0.506 | USP7 -0.273 | USP8 -0.0352 | USP9X -0.121 | UniProt O00487 -0.0974
